Measured values published in PubChem BioAssay AID488969 (Vanderbilt High Throughput Screening Facility, 2010).
In all, about 110,000 compounds were measured (“z-score”: median about -0.1, highest 2% from about 2 on). The full list was thinned out, with the highest values kept by preference. Calls of active or inactive are those of the source.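 Rule for the calls: active = z-score in the third read window above 3 or below -3; inactive = the rest.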

biological target: Metabotropic glutamate receptor 8 (Rattus norvegicus) (UniProt P70579); assay: mGluR8 Gi/Go-coupled signaling modulation – cell-based, rat, thallium flux, HTS, primary screen (AID 488969); conditions: HEK293 rat mGluR8, GIRK (G protein-gated inwardly rectifying potassium channel) thallium flux, FluoZin2; at 10 µM; stronger effect = higher value; submaximal glutamate (EC20) added with thallium
Sequence (P70579 whole entry, looked up): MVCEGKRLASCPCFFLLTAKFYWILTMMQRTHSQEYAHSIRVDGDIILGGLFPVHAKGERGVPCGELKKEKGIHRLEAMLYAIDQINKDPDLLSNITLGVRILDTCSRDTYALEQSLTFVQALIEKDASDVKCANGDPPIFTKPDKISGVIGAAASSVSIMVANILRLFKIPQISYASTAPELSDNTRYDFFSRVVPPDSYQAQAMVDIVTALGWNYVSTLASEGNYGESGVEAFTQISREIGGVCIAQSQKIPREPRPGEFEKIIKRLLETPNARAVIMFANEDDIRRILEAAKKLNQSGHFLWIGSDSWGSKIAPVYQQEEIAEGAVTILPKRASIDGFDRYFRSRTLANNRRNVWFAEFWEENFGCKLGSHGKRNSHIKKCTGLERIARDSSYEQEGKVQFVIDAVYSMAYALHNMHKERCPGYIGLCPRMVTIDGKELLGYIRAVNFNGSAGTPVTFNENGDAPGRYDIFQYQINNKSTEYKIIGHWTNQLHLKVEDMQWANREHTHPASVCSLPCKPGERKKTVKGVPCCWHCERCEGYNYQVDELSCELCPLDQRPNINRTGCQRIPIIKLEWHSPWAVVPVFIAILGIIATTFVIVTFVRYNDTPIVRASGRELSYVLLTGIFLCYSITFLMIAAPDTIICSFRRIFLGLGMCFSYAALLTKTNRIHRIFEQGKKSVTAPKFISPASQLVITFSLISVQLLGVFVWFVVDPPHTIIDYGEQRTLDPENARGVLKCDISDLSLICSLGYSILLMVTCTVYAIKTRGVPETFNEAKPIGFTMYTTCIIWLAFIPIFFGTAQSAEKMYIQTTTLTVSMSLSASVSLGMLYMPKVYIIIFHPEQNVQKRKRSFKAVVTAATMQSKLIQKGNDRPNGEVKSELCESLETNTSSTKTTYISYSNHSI

Row | Compound | z-score
1 | COc1ccc(-c2nnnn2C)cc1S(=O)(=O)NCCc1ccccc1 | 1.29
2 | CCCCC(=O)Nc1ccc(C(=O)NNC(=O)CCCOc2ccc(Cl)cc2Cl)cc1 | -0.184
3 | Cc1ccc(C(=O)NC(=S)Nc2ccccc2C(F)(F)F)cc1C | 5.48 (active)
4 | Cc1ccc(Nc2nc(N)c([N+](=O)[O-])c(NCc3ccco3)n2)cc1 | -0.288
5 | Cc1ccc(NC(=O)c2c(Cl)n(C)c3ccccc23)cc1 | -0.377
6 | Oc1cccc(NC(=S)Nc2ccc(SC(F)F)cc2)c1 | 2.92
7 | O=C(CSc1n[nH]c(-c2cccnc2)n1)Nc1ccccc1 | -0.272
8 | CCC(Sc1nc2ccc(C)cc2[nH]1)C(=O)O (stereo not given) | 0.179
9 | COc1cccc(C(=O)Nc2nc(-c3ccccc3)c(-c3ccccc3)o2)c1 | 7.83 (active)
10 | COC(=O)C1=C(C(=O)c2ccccc2)C(c2ccc(OC)c(OC)c2)Nc2nnnn21 (stereo not given) | 0.0695
11 | O=C(c1cccs1)c1cn(CC(=O)N2CCc3ccccc3C2)c2ccccc12 | -0.134
12 | CCOc1ccc(-c2nnc(-c3cccnc3)o2)cc1OCC | 0.0661
13 | O=C(COc1ccccc1F)N1c2ccccc2CCc2ccccc21 | -0.375
14 | Cc1ccccc1CN1CCN(CC(=O)NCc2ccccc2)C1=O | 0.0216
15 | O=C(O)CCC(=O)NNC(=O)c1cccc(Br)c1 | -0.13
16 | CN(C)CCCN1C(=O)C(=O)/C(=C(/O)c2ccncc2)C1c1cccc(Br)c1 (stereo not given) | -0.318
17 | CN1C(=O)c2ccccc2N(C)C1c1cccs1 (stereo not given) | -1.51
18 | CCN(CC)C(=O)CSc1ncnc2sc(-c3ccccc3)cc12 | 7.95 (active)
19 | Cn1c(C(=O)NCCN2CCOCC2)cc2c(=O)n(C)c3ccccc3c21 | -2.82
20 | COc1ccc(Cl)cc1C(=O)NNC(=S)NC(=O)c1cc(-c2ccc(Cl)cc2)nc2ccccc12 | 0.219

Row | Compound | z-score
21 | O=C(O)CC(=O)Nc1cc(Cl)ccc1O | 0.845
22 | O=C(NC(=S)N1CCN(Cc2ccc3c(c2)OCO3)CC1)c1ccc(Cl)cc1 | 15.2 (active)
23 | COc1ccccc1N1CCN(C(CNC(=O)c2ccco2)c2cccnc2)CC1 (stereo not given) | 1.2
24 | S=c1[nH]nc(-c2ccco2)n1/N=C/c1ccc(Cl)c(Cl)c1 | 1.59
25 | CCS(=O)(=O)Nc1ccc(-c2nnc(SCC(=O)c3ccc(NC(C)=O)c(OC)c3)o2)cc1 | 4.64 (active)
26 | Cc1ccc([N+](=O)[O-])cc1NC(=S)NC(=O)C(C)(C)C | 0.72
27 | CCCCn1nnnc1NCc1cccs1 | -1.89
28 | COc1ccccc1C(OC(=O)c1ccco1)C(=O)NC(C)(C)C (stereo not given) | -0.346
29 | c1ccc(COc2ccc(OCCCN3CCCCC3)cc2)cc1 | 2.89
30 | O=C(NN1C(=O)C2C3C=CC(C4CC34)C2C1=O)c1ccc(Cl)cc1Cl (stereo not given) | -0.0308
31 | COc1ccc(C(=O)NC(=S)NC(C)(C)C)cc1Br | 0.436
32 | S=C(NCc1ccco1)N/N=C/c1ccc(Cl)cc1 | 2.21
33 | CC(C)(C)c1ccc(-c2cc(N)n[nH]2)cc1 | 0.498
34 | CC(C)c1nc(NCc2ccccc2)c(C#N)c2c1CCCC2 | -0.133
35 | Cc1cccc(C)c1Nc1c(-c2ccsc2)nc2ncccn12 | -0.464
36 | CN1C(=O)c2cccc(N(C)C)c2C1=O | -0.183
37 | COc1ccc(/C=C/C(=O)c2cc(Br)ccc(=O)c2O)cc1 | 3.14 (active)
38 | COc1cc(OC)cc(-c2nnc(SCC(=O)N3CCCC3)o2)c1 | -0.103
39 | CCC1CCCCN1S(=O)(=O)c1ccc(S(=O)(=O)N(Cc2ccccn2)CC2CCCO2)cc1 (stereo not given) | -0.251
40 | CCCn1cc(SCC(=O)NCC2CCCO2)c2ccccc21 (stereo not given) | 0.0527

Row | Compound | z-score
41 | O=CN1CC(=O)N(c2ccccc2)c2c([nH]c3ccccc23)C1 | 0.383
42 | Cc1ccc(C)c(NC(=S)NNC(=O)c2ccc(Br)o2)c1 | 0.537
43 | O=C(NCc1ccco1)c1cccc(S(=O)(=O)N2CCc3ccccc32)c1 | -0.341
44 | CCN(CC)S(=O)(=O)c1ccc(NC(=O)c2ccc(NS(C)(=O)=O)cc2)cc1 | 1.67
45 | COc1cc(OC)c(OC)cc1NC(=O)CC1COc2ccccc2O1 (stereo not given) | -0.0814
46 | Cc1c(C(=O)NCCc2ccc3c(c2)OCCO3)oc2ccccc12 | -0.63
47 | O=C(N/N=C/c1ccc[nH]1)c1cccc([N+](=O)[O-])c1 | -0.104
48 | CCc1ccc(/C=C/C(=O)c2cc(Br)ccc(=O)c2O)cc1 | 2.17
49 | COc1cc(C(=O)NCCc2ccc3c(c2)OCCO3)ccc1OCC(=O)N1CCOCC1 | 0.0469
50 | CCOc1cc(C=O)c(Br)cc1OC1CCCC1 | 0.0863
51 | COc1ccc(C2C3=C(CC(C)(C)CC3=O)Oc3ncn(CCO)c(=N)c32)cc1OC (stereo not given) | 0.234
52 | N#CC1(Cc2ccc([N+](=O)[O-])cc2)c2ccccc2C=CN1C(=O)c1ccccc1 (stereo not given) | 2.08
53 | CCOC(=O)c1nnn(CC(=O)Nc2cccc(Cl)c2C)c1C(=O)OCC | 2.12
54 | COc1cc2c(cc1OC)CN(S(C)(=O)=O)CC2 | 0.0161
55 | C=CCN(CC=C)C(=S)NC(=O)c1ccc(-c2ccccc2)cc1 | 11.4 (active)
56 | CC(C)n1c2ccccc2c2nc3ccccc3nc21 | -0.47
57 | CCCCCNC1=CC(=O)CC(c2ccccc2)C1 (stereo not given) | -0.123
58 | CC(C)c1nnc(NC(=O)CCC(=O)NCc2ccc3c(c2)OCO3)s1 | 0.746
59 | Cc1ccc(-c2nnn(CC(=O)NCc3ccccc3)n2)c(-n2cnnn2)c1 | -0.255
60 | C=C(C)[C@H]1CC=C(C)/C(=N/NC(=O)CNc2ccccc2OC)C1 | 0.284
